# The full list was thinned out, with the strongest signals kept by preference.
# What was measured:
# Assay in all cases: glycan array binding signal (z-score within array); higher = stronger binding
# Conditions in all cases: glycan notation: IUPAC condensed, linker removed
# [1] = target: Fuc(a1-2)Gal(b1-3)GalNAc(a1-3)[Fuc(a1-2)]Gal(b1-4)Glc
# Procedure, shortened: (§1)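 The Consortium for Functional Glycomics database supplied 3228 glycan arrays, of which those lacking an available protein sequence were dropped. The binding signal, a within-array Z-score, was averaged across arrays of the same protein sequence and across linkers. Negative scores can be read as non-binding.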
# [2] = target: Fuc(a1-2)Gal(b1-3)GalNAc(a1-3)[Fuc(a1-2)]Gal(b1-4)GlcNAc
# Procedure, shortened: as §1
# [3] = target: Fuc(a1-2)Gal(b1-3)GlcNAc(b1-2)Man(a1-3)[Fuc(a1-2)Gal(b1-3)GlcNAc(b1-2)Man(a1-6)]Man(b1-4)GlcNAc(b1-4)GlcNAc
# Procedure, shortened: as §1
# Fuc(a1-2)Gal(b1-4)Glc6S = target: Fuc(a1-2)Gal(b1-4)Glc6S
# Procedure, shortened: as §1
# [4] = target: Fuc(a1-2)Gal(b1-4)GlcNAc(b1-3)Gal(b1-4)GlcNAc(b1-3)Gal(b1-4)GlcNAc
# Procedure, shortened: as §1
# [5] = target: Fuc(a1-2)Gal(b1-4)[Fuc(a1-3)]GlcNAc
# Procedure, shortened: as §1
# [6] = target: Fuc(a1-2)[Gal(a1-3)]Gal(b1-4)GlcNAc
# Procedure, shortened: as §1
# [7] = target: Fuc(a1-2)[Gal(a1-3)]Gal(b1-4)[Fuc(a1-3)]GlcNAc
# Procedure, shortened: as §1
# [8] = target: Fuc(a1-2)[GalNAc(b1-3)]Gal
# Procedure, shortened: as §1
# Fuc(b1-3)GlcNAc = target: Fuc(b1-3)GlcNAc
# Procedure, shortened: as §1
# [9] = target: Gal(a1-3)Gal(b1-4)[Fuc(a1-3)]GlcNAc
# Procedure, shortened: as §1
# [10] = target: Gal(a1-4)Gal(b1-3)GlcNAc(b1-2)Man(a1-3)[Gal(a1-4)Gal(b1-3)GlcNAc(b1-2)Man(a1-6)]Man(b1-4)GlcNAc(b1-4)GlcNAc
# Procedure, shortened: as §1
# Gal(a1-4)GlcNAc = target: Gal(a1-4)GlcNAc
# Procedure, shortened: as §1
# [11] = target: Gal(b1-3)GalNAc(b1-3)Gal(a1-4)Gal(b1-4)Glc
# Procedure, shortened: as §1
# [12] = target: Gal(b1-3)GlcNAc(b1-3)Gal(b1-4)Glc
# Procedure, shortened: as §1
# [13] = target: Gal(b1-3)GlcNAc(b1-3)Gal(b1-4)GlcNAc(b1-6)[Gal(b1-3)GlcNAc(b1-3)]Gal(b1-4)Glc
# Procedure, shortened: as §1
# [14] = target: Gal(b1-3)GlcNAc(b1-3)GalNAc
# Procedure, shortened: as §1
# [15] = target: Gal(b1-3)[Fuc(a1-4)]GlcNAc(b1-2)Man(a1-3)[Gal(b1-3)[Fuc(a1-4)]GlcNAc(b1-2)Man(a1-6)]Man(b1-4)GlcNAc(b1-4)GlcNAc
# Procedure, shortened: as §1
# [16] = target: Gal(b1-4)GlcNAc(b1-3)Gal(b1-4)[Fuc(a1-3)]GlcNAc(b1-3)Gal(b1-4)[Fuc(a1-3)]GlcNAc
# Procedure, shortened: as §1
# [17] = target: Gal(b1-4)GlcNAc(b1-3)[GlcNAc(b1-6)]Gal(b1-4)GlcNAc
# Procedure, shortened: as §1
# [18] = target: Gal3S(b1-3)[Fuc(a1-4)]GlcNAc
# Procedure, shortened: as §1
# Gal3S(b1-4)Glc = target: Gal3S(b1-4)Glc
# Procedure, shortened: as §1
# [19] = target: Gal3S(b1-4)[Fuc(a1-3)]Glc
# Procedure, shortened: as §1
# GlcA(b1-3)Gal = target: GlcA(b1-3)Gal
# Procedure, shortened: as §1
# [20] = target: GlcNAc(a1-4)Gal(b1-4)GlcNAc(b1-3)Gal(b1-4)GlcNAc
# Procedure, shortened: as §1
# [21] = target: GlcNAc(a1-4)Gal(b1-4)GlcNAc(b1-3)Gal(b1-4)[Fuc(a1-3)]GlcNAc(b1-3)Gal(b1-4)[Fuc(a1-3)]GlcNAc
# Procedure, shortened: as §1
# GlcNAc(b1-3)Gal(b1-4)Glc = target: GlcNAc(b1-3)Gal(b1-4)Glc
# Procedure, shortened: as §1
# [22] = target: GlcNAc(b1-3)Gal(b1-4)GlcNAc
# Procedure, shortened: as §1
# [23] = target: GlcNAc(b1-3)Gal(b1-4)GlcNAc(b1-3)Gal(b1-4)GlcNAc
# Procedure, shortened: as §1
# [24] = target: GlcNAc(b1-4)GlcNAc(b1-4)GlcNAc
# Procedure, shortened: as §1
# [25] = target: GlcNAc(b1-3)Gal(b1-4)GlcNAc(b1-3)Gal(b1-4)GlcNAc(b1-3)Gal(b1-4)GlcNAc(b1-2)Man(a1-3)[GlcNAc(b1-3)Gal(b1-4)GlcNAc(b1-3)Gal(b1-4)GlcNAc(b1-3)Gal(b1-4)GlcNAc(b1-2)Man(a1-6)]Man(b1-4)GlcNAc(b1-4)[Fuc(a1-6)]GlcNAc
# Procedure, shortened: as §1
# [26] = target: GlcNAc(b1-3)Gal(b1-4)GlcNAc(b1-3)Gal(b1-4)GlcNAc(b1-3)Gal(b1-4)GlcNAc(b1-2)[GlcNAc(b1-3)Gal(b1-4)GlcNAc(b1-3)Gal(b1-4)GlcNAc(b1-3)Gal(b1-4)GlcNAc(b1-6)]Man(a1-6)[GlcNAc(b1-3)Gal(b1-4)GlcNAc(b1-3)Gal(b1-4)GlcNAc(b1-3)Gal(b1-4)GlcNAc(b1-2)Man(a1-3)]Man(b1-4)GlcNAc(b1-4)[Fuc(a1-6)]GlcNAc
# Procedure, shortened: as §1
# GlcNAc(b1-4)GlcNAc = target: GlcNAc(b1-4)GlcNAc
# Procedure, shortened: as §1
# [27] = target: GlcNAc(b1-4)[GlcNAc(b1-6)]GalNAc
# Procedure, shortened: as §1
# [28] = target: GlcNAc(b1-6)Gal(b1-4)GlcNAc
# Procedure, shortened: as §1
# [29] = target: Man(a1-2)Man(a1-2)Man(a1-6)[Man(a1-3)]Man
# Procedure, shortened: as §1
# [30] = target: Man(a1-3)[Man(a1-6)]Man(b1-4)GlcNAc(b1-4)GlcNAc
# Procedure, shortened: as §1
# Man(b1-4)GlcNAc = target: Man(b1-4)GlcNAc
# Procedure, shortened: as §1
# Neu5Ac(a2-3)Gal = target: Neu5Ac(a2-3)Gal
# Procedure, shortened: as §1
# [31] = target: Neu5Ac(a2-3)Gal(b1-3)GalNAc6S
# Procedure, shortened: as §1
# [32] = target: Neu5Ac(a2-3)Gal(b1-3)GlcNAc(b1-3)Gal(b1-4)GlcNAc
# Procedure, shortened: as §1
# [33] = target: Neu5Ac(a2-3)Gal(b1-4)GlcNAc(b1-2)Man(a1-3)[Neu5Ac(a2-6)Gal(b1-4)GlcNAc(b1-2)Man(a1-6)]Man(b1-4)GlcNAc(b1-4)GlcNAc
# Procedure, shortened: as §1
# [34] = target: Neu5Ac(a2-3)Gal(b1-4)GlcNAc(b1-3)Gal(b1-4)GlcNAc(b1-2)Man(a1-3)[Neu5Ac(a2-3)Gal(b1-4)GlcNAc(b1-3)Gal(b1-4)GlcNAc(b1-2)Man(a1-6)]Man(b1-4)GlcNAc(b1-4)GlcNAc
# Procedure, shortened: as §1
# [35] = target: Neu5Ac(a2-3)Gal(b1-4)[Fuc(a1-3)]GlcNAc(b1-2)Man
# Procedure, shortened: as §1
# Neu5Ac(a2-8)Neu5Ac = target: Neu5Ac(a2-8)Neu5Ac
# Procedure, shortened: as §1
# [36] = target: Neu5Ac(a2-8)Neu5Ac(a2-8)Neu5Ac
# Procedure, shortened: as §1
# [37] = target: Neu5Gc(a2-3)Gal(b1-4)GlcNAc
# Procedure, shortened: as §1
binder,measurement,setting,value
"Ecp6 (Cladosporium fulvum), B3VBK9 (protein) MQSMILFAAALMGAAVNGFVLPRTDDPDCETKATDCGSTSNIKYTVVKGDTLTSIAKKFKSGICNIVSVNKLANPNLIELGATLIIPENCSNPDNKSCVSTPAEPTETCVPGLPGSYTIVSGDTLTNISQDFNITLDSLIAANTQIENPDAIDVGQIITVPVCPSSQCEAVGTYNIVAGDLFVDLAATYHTTIGQIKALNNNVNPSKLKVGQQIILPQDCKNVTTAVA",glycan array binding signal (z-score),[1],-0.099
same,glycan array binding signal (z-score),[2],-0.099
same,glycan array binding signal (z-score),[3],-0.096
same,glycan array binding signal (z-score),Fuc(a1-2)Gal(b1-4)Glc6S,-0.062
same,glycan array binding signal (z-score),[4],-0.082
same,glycan array binding signal (z-score),[5],-0.078
same,glycan array binding signal (z-score),[6],-0.078
same,glycan array binding signal (z-score),[7],-0.021
same,glycan array binding signal (z-score),[8],-0.077
same,glycan array binding signal (z-score),Fuc(b1-3)GlcNAc,-0.083
same,glycan array binding signal (z-score),[9],-0.102
same,glycan array binding signal (z-score),[10],-0.099
same,glycan array binding signal (z-score),Gal(a1-4)GlcNAc,-0.102
same,glycan array binding signal (z-score),[11],-0.064
same,glycan array binding signal (z-score),[12],-0.076
same,glycan array binding signal (z-score),[13],-0.107
same,glycan array binding signal (z-score),[14],-0.089
same,glycan array binding signal (z-score),[15],-0.039
same,glycan array binding signal (z-score),[16],-0.036
same,glycan array binding signal (z-score),[17],-0.096
same,glycan array binding signal (z-score),[18],-0.074
same,glycan array binding signal (z-score),Gal3S(b1-4)Glc,-0.098
same,glycan array binding signal (z-score),[19],-0.084
same,glycan array binding signal (z-score),GlcA(b1-3)Gal,-0.089
same,glycan array binding signal (z-score),[20],-0.091
same,glycan array binding signal (z-score),[21],-0.002
same,glycan array binding signal (z-score),GlcNAc(b1-3)Gal(b1-4)Glc,-0.094
same,glycan array binding signal (z-score),[22],-0.1
same,glycan array binding signal (z-score),[23],-0.075
same,glycan array binding signal (z-score),[24],10.3
Epf (Streptococcus pyogenes) (protein) GDHGPEFNGVMVVKAAEAEELPDDLMNFKGTWEVSADGSSGRFFSKGATDSYVFHLIPAKDVKKPGWREHNEVKDSYIKIDKQSIAARYKTSTTAPYSVAFKVNTKSLIKDHDYKITFEQGQIASGITVDYRIGSAFNKTTDDSFKISDESKYASNVKIEGEEQGFKQREQGDKTISFRTLKEGPMSLVLLSKVEKKPQGDLDVEFKNLKIIDVTNPSQLDKGVAYVGNKNVQLTLKSDDGRTNFEGDEISLFNSRGELLQTVTVTKDQQNPISITLSEDQAKSLKNKEKLKVSIKQKQSKKTSKDFFFEVGIDPKVEAKQKEKLLELDKVKKQIEDSINGDAWLPEKPVDLQGDHGLSAWSHPQFEK,glycan array binding signal (z-score),[25],2.18
same,glycan array binding signal (z-score),[26],2.85
same,glycan array binding signal (z-score),GlcNAc(b1-4)GlcNAc,-1.32
same,glycan array binding signal (z-score),[27],3.11
same,glycan array binding signal (z-score),[28],-0.433
same,glycan array binding signal (z-score),[29],1.01
same,glycan array binding signal (z-score),[30],0.659
same,glycan array binding signal (z-score),Man(b1-4)GlcNAc,-0.471
same,glycan array binding signal (z-score),Neu5Ac(a2-3)Gal,-0.169
same,glycan array binding signal (z-score),[31],1.65
same,glycan array binding signal (z-score),[32],-1.25
same,glycan array binding signal (z-score),[33],-0.643
same,glycan array binding signal (z-score),[34],1.33
same,glycan array binding signal (z-score),[35],-1.48
same,glycan array binding signal (z-score),Neu5Ac(a2-8)Neu5Ac,0.246
same,glycan array binding signal (z-score),[36],-0.377
same,glycan array binding signal (z-score),[37],0.422

# From the supplement of paper PMC8728848
